CCHF vOTU inh = blocks the CCHF virus ovarian tumor domain protease. 370,000 compounds, 0.55% hits. CCHFV vOTU protease, Pep-AMC fluorescence. inhibition, % at 11.5 µM; in the data active = inhibition above about 30%; note: 0% = vehicle wells with enzyme and 100% = no enzyme wells
RecA splice inh = inhibitors of M. tuberculosis RecA intein splicing. 290,000 compounds, 0.75% hits. inhibition, % (no concentration beside the values). P9WHJ3. cell-free RecA intein splicing, fluorescence; in the data active = inhibition above about 30%;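 note: 0% = vehicle wells and 100% = reference inhibitor control wells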
Target sequence (P9WHJ3 whole entry, looked up, canonical isoform): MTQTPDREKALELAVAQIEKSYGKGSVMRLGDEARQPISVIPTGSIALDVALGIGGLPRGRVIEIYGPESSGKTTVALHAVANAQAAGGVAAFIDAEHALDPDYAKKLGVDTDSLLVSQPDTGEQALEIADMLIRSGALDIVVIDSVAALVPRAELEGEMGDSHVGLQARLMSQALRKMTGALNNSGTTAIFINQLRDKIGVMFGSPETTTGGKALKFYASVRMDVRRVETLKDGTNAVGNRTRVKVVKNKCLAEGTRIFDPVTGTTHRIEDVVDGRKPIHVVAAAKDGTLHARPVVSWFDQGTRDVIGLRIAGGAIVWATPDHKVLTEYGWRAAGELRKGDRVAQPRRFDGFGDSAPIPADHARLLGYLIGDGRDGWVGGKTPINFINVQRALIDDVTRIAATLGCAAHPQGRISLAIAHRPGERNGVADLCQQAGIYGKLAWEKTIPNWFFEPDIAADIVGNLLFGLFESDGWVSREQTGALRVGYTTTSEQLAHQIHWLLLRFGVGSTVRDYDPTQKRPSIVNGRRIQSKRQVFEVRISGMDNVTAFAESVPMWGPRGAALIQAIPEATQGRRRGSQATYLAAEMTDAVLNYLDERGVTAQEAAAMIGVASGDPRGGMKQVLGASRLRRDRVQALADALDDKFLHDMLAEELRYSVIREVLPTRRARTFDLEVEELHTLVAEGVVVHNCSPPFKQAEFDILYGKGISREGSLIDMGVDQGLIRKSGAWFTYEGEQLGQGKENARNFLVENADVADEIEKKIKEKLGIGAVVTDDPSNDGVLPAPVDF
DUSP3 inh = DUSP3 (human) phosphatase inhibition. 290,000 compounds, 0.52% hits. AID 1654. inhibition, % at 13.3 µM. P51452. recombinant VHR phosphatase, pNPP absorbance; in the data active = inhibition above about 50%
SARS 3CLpro inh = SARS-CoV 3CLpro protease inhibition; recombinant SARS-CoV 3CLpro, quenched FRET peptide cleavage; inhibition, % at 6 µM; 290,000 compounds, 0.14% hits; AID 1706; in the data active = inhibition above about 12%
GFP chromo cs = counter-screen GFP chromophore formation inhibition. AID 434968. EC50, µM. cell-free GFP chromophore formation, fluorescence. shares compounds with RecA splice inh. 2,100 compounds, 83% hits; call rule not given here
* = called active by the depositor; . = no result given. An excerpt weighted towards active compounds, which were near 1.5% of everything screened.

SMILES | CCHF vOTU inh | RecA splice inh | DUSP3 inh | SARS 3CLpro inh | GFP chromo cs
COc1ccc2nc(C)cc(SCC(=O)N/N=C/c3ccco3)c2c1 | 7.8 | -0.7 | 22.4 | -4.2 | .
Cn1ncnc2c(=O)n(C)c(=O)nc1-2 | . | 97.2* | . | . | 0.0902*
COC(=O)N1CCC[C@H]1c1cccc2[nH]cc(C)c12 | 2.0 | . | . | . | .
CCc1nnc(NS(=O)(=O)c2ccc(N3C(=O)c4ccc(C(=O)O)cc4C3=O)cc2)s1 | -0.4 | -1.4 | 17.6 | -0.2 | .
C/C(=N\NC(=O)Cc1cc(=O)[nH][nH]1)c1cccc([N+](=O)[O-])c1 | -11.8 | 87.9* | 7.6 | 0.0 | 8.76*
CCC1CCCCN1S(=O)(=O)c1ccc(NC(=O)c2nc(S(C)(=O)=O)ncc2Cl)cc1 (stereo not given) | 27.9 | 96.6* | 2.2 | 3.6 | 1.26*
CCc1ccc([C@@H]2CC=C(C(=O)O)[C@H](c3ccccc3)N2S(=O)(=O)c2ccc(C)cc2)cc1 | 21.4 | . | . | . | .
Fc1ccc(-[n+]2nc(Nc3ccccc3)sc2-c2c3ccccc3cc3ccccc23)cc1 | -1.9 | 48.6* | -2.3 | 3.1 | 16.4*
COc1ccccc1CN(C)C(=O)C1CCCN(c2nc3ccccc3o2)C1 (stereo not given) | -7.2 | . | . | . | .
CCOc1cc(C2C(C#N)=C(N)OC(C)=C2C(C)=O)c(Br)c(Br)c1OC(C)C (stereo not given) | . | -2.7 | 17.8 | 3.7 | .
C(=N\n1c2ccccc2c2ccccc21)/c1ccccc1 | 8.3 | 0.7 | 8.3 | -1.9 | .
CC(C)(C)c1[nH]nc2c1C(Cc1ccccc1)C(C#N)=C(N)O2 (stereo not given) | 8.3 | 54.1* | -13.2 | 0.3 | 20.3*
CCCCCCCCCCCCCCCC[N+](C)(C)C | 16.4 | 35.5* | . | . | 22.6*
COc1ccc(C(=O)N/N=C\c2coc3ccc(Cl)cc3c2=O)cc1 | -10.3 | 36.5* | 5.9 | 5.3 | 38*
CN1CCN(S(=O)(=O)c2cccc(C(=O)N(C)CC(=O)Nc3ccc(F)c(F)c3F)c2)CC1 | -13.1 | 2.7 | . | . | .
Oc1cc(Nc2ccccc2)cc2cccnc12 | 2.1 | . | . | . | .
Cc1ccc(Cn2cc(CN(C3CC3)S(=O)(=O)c3ccccc3Br)nn2)cc1 | -6.8 | . | . | . | .
Cc1cc(=O)n2nc(N3CCCC(C(=O)NCc4cccc(Br)c4)C3)sc2n1 (stereo not given) | 4.8 | -0.4 | 15.0 | -4.5 | .
Cc1ccc2[nH]c3c(c2c1)CN(C(=O)CN1CCSCC1)CC3 | -4.5 | 61.3* | 39.8 | 2.3 | 0.191*
O=C(CCC1CCCN(C(=O)c2cccc(F)c2)C1)N1CCN(c2ccccn2)CC1 (stereo not given) | 11.9 | 1.1 | 9.7 | 3.4 | .
O=c1c(Cl)c(Cl)cnn1Cc1nnc(-c2ccc(Cl)cc2)o1 | -7.2 | 37.4* | 3.6 | 1.8 | 9.33*
CC1=NNC(=O)/C1=C\c1cn(-c2ccccc2)nc1-c1ccc(F)cc1 | . | 65.6* | 14.9 | -3.9 | 2.46*
C/C(=N/NC(=O)Cc1cc(=O)[nH][nH]1)c1ccc([N+](=O)[O-])cc1 | 3.9 | 84.4* | -12.5 | 3.9 | 7.45*
CC(=O)n1cc(N(C(=O)CCl)c2ccc(C)cc2)c2ccccc21 | 1.9 | 91.2* | 29.8 | 8.9 | 1.73*
Cc1c(C(=O)N2CCCCC2CCN2CCCC2=O)oc2c(F)cccc12 (stereo not given) | -3.2 | 0.6 | 1.8 | 1.6 | .
SMILES | CCHF vOTU inh | RecA splice inh | DUSP3 inh | SARS 3CLpro inh | GFP chromo cs
COc1ccc(C(=O)n2nnc3ccccc32)cc1Br | . | 34.5* | -7.5 | -3.5 | >38
O=C(N[C@H]1CC[C@@H]2SC[C@@H](C(=O)O)N2C1=O)OCC1c2ccccc2-c2ccccc21 | 4.1 | . | . | . | .
Cc1ccc(-c2ccc(C3C(C#N)=C(N)Oc4n[nH]c(C)c43)o2)cc1 (stereo not given) | 0.9 | 67.5* | 35.6 | -2.4 | 36.2*
COc1ccc(OC)c(-c2cc(C(=O)Nc3c(C)nn(Cc4ccccc4)c3C)no2)c1 | 6.6 | 0.8 | 3.8 | 1.8 | .
O=c1c(Cl)c(Cl)cnn1Cc1ccccc1Cl | -6.4 | 38.2* | -1.2 | 0.8 | 20.1*
O=C(Nc1ccccc1Cl)c1cc(C2CCCN(C(=O)c3cccc(O)c3)C2)on1 (stereo not given) | 7.8 | . | . | . | .
CC(=O)[C@@H]1[C@@H]2C(=O)N(C3CCCCC3)C(=O)[C@@H]2C2c3ccccc3C=CN21 (stereo not given in full) | . | . | 23.5 | 4.0 | .
Clc1ncnc2scc(C3COc4ccccc4O3)c12 (stereo not given) | -1.1 | 66.6* | -0.2 | 3.1 | 20.3*
O=C(COC(=O)c1ccc(Br)cc1)NC(=O)NCc1ccccc1 | -0.3 | . | . | . | .
COc1ccc(C(C)=O)cc1Cn1c(C)c(C(=O)NCc2ccc(C(C)C)cc2)sc1=O | 11.1 | . | . | . | .
O=C(N/N=C/c1coc2ccc(Cl)cc2c1=O)c1ccc(O)cc1 | 3.1 | 37.7* | 18.7 | -0.9 | 31.6*
Cc1cc(C(=O)NN=Cc2ccccc2C(=O)O)n[nH]1 | 0.6 | . | . | . | .
Cc1ccc(NC(=O)NCc2ccccn2)c(C)c1 | -7.4 | -1.5 | 15.0 | -7.5 | .

Bioassay records as filed in PubChem BioAssay.
